Our source for the fold change, cell count and z-score values is PubChem BioAssay.

Structures are written as SMILES. Activity calls are given as the source filed them.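 How the source made its calls, unless noted: active means compounds whose cell count with miR-34 switched on is under 0.7 times the count with it off; inactive means the rest.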

Test [1] can be described thus: sensitizers of A549 cells to miR-34 induction, primary screen, imaging, A549 dox-inducible miR-34, nuclei and caspase counts (AID 1347080). Further: test concentration not given here. The following applies: A549 miR-34 inducible, Hoechst nuclei count, 48 h.
Test [2] in a line: survival rescue of mitochondrial mutant cells in low glucose, primary screen, MELAS cybrids, Rieske KO mouse fibroblasts, CellTiter-Glo (AID 1508586;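 active means mean z-score across replicates of 1.96 or higher in either the MELAS or the Rieske mutant cell line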;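 further: test concentration not given here; z relative to plate mean and SD of compound and empty wells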).
Test [3] can be described thus: viability rescue of complex I mutant cybrids, primary screen, cell-based, galactose medium, ATP luminescence (AID 1645843;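 active means z-score of at least 1.8 in each of two replicates, scored against plate mean and spread of sample wells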;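 further: positive z means more ATP and so rescue of galactose-driven cybrid death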). The following applies: complex I mutant cybrid cells, 72 h, stronger effect = higher value.
Where [4] appears, read: stronger effect = lower value, cell number ratio, induced over uninduced.
Setting [5] is: measured here: relative caspase fold change +Dox/-Dox.
Setting [6] is: measured here: total cells with miR-34 induction, stronger effect = lower value.
Where [7] appears, read: measured here: total cells without miR-34 induction.
Where [8] appears, read: MELAS cybrid survival, CellTiter-Glo 48 h, stronger effect = higher value.
Where [9] appears, read: Rieske KO mouse fibroblast survival, CellTiter-Glo 72 h.

Regarding `Cc1c(CNC(=O)C(=O)c2c(-c3ccccc3)cc3ccccn23)cnn1C`, the fold change is 0.827 (inactive) in test [1] (setting [4]) and 2.08 in test [1] (setting [5]). The cell count in test [1] (setting [6]) worked out at 7720; in test [1] (setting [7]), 9330. For the same molecule, the z-score was 0.665 (inactive) in test [2] (setting [8]), -0.13 in test [2] (setting [9]) and 0.815 (inactive) in test [3].
For `CCCCNS(=O)(=O)c1ccccc1`, the values for the fold change in test [1] (setting [4]) and in test [1] (setting [5]) were 0.925 (inactive) and 0.335, respectively. For the same molecule, the cell count was determined as 8780 in test [1] (setting [6]) and 9480 in test [1] (setting [7]). In addition, the figures for the z-score in test [2] (setting [8]), in test [2] (setting [9]) and in test [3] were -0.187 (inactive), 0.108 and 0.175 (inactive), respectively.
`c1ccc(NCc2cccnc2)cc1`: the fold change was 0.876 (inactive) in test [1] (setting [4]) and 1.56 in test [1] (setting [5]). For the same molecule, the cell count is 8370 in test [1] (setting [6]) and 9560 in test [1] (setting [7]). The figures for the z-score in test [2] (setting [8]), in test [2] (setting [9]) and in test [3] were -0.153 (inactive), -0.0248 and 0.545 (inactive), respectively.
As for `COc1cc(F)c(-c2nc3c(cnn3Cc3cccs3)[nH]2)c(F)c1`, the fold change in test [1] (setting [4]) was 0.818 (inactive); in test [1] (setting [5]) it was 1.31. Moreover, the cell count in test [1] (setting [6]) was found to be 6350; in test [1] (setting [7]), 7760. Besides, the values for the z-score in test [2] (setting [8]), in test [2] (setting [9]) and in test [3] were -0.593 (inactive), -0.339 and 2.49 (active), respectively.
`O=C(O)CCc1c[nH]c2ccccc12`: the values for the fold change in test [1] (setting [4]) and in test [1] (setting [5]) were 0.896 (inactive) and 0.538, respectively. Also, the cell count in test [1] (setting [6]) was 8830; in test [1] (setting [7]) it was 9860. Also, the z-score in test [2] (setting [8]) was 0.524 (inactive); in test [2] (setting [9]), -0.334; in test [3], 0.56 (inactive).
`CCc1nc(NC(=O)NC(c2ccccc2)c2ccco2)nn1C` (stereo unspecified): the values for the fold change in test [1] (setting [4]) and in test [1] (setting [5]) were 0.878 (inactive) and 0.916, respectively. Further, the values for the cell count in test [1] (setting [6]) and in test [1] (setting [7]) were 8500 and 9680, respectively. The z-score in test [2] (setting [8]) is -0.443 (inactive); in test [2] (setting [9]) it was 0.186; in test [3], 1.04 (inactive).
In the case of `CCOC(=O)c1c(C)nn(-c2ccc(N)cc2)c1C`, the fold change in test [1] (setting [4]) is 0.897 (inactive); in test [1] (setting [5]) it was 0.586. Moreover, the figures for the cell count in test [1] (setting [6]) and in test [1] (setting [7]) were 8580 and 9570, respectively. Also, the values for the z-score in test [2] (setting [8]), in test [2] (setting [9]) and in test [3] were -0.251 (inactive), -0.884 and -0.7 (inactive), respectively.
Consider `CCC1C(=O)N(C)CCN1C(=O)Nc1nc(C)ns1` (stereo unspecified), for which the fold change in test [1] (setting [4]) was 1.02 (inactive); in test [1] (setting [5]) it was 1.35. Moreover, the cell count stood at 8670 in test [1] (setting [6]) and 8510 in test [1] (setting [7]). For the same molecule, the z-score in test [2] (setting [8]) is -0.0427 (inactive); in test [2] (setting [9]) it was -0.105; in test [3] it was -0.49 (inactive).
As for `O=c1c(-c2ccc(O)cc2)coc2cc(OC3OC(CO)C(O)C(O)C3O)ccc12` (stereo unspecified), the fold change was 1.06 (inactive) in test [1] (setting [4]) and 0.687 in test [1] (setting [5]). Moreover, the cell count in test [1] (setting [6]) was found to be 5800; in test [1] (setting [7]) it was 5490. The z-score in test [2] (setting [8]) was 0.694 (inactive); in test [2] (setting [9]), -0.345; in test [3], 0.515 (inactive).
For the molecule `COc1ccc2[nH]cc(CCC(=O)O)c2c1`, the fold change in test [1] (setting [4]) was 0.879 (inactive); in test [1] (setting [5]), 0.282. Also, the cell count in test [1] (setting [6]) amounted to 8310; in test [1] (setting [7]), 9460. Moreover, the z-score in test [2] (setting [8]) was 0.323 (inactive); in test [2] (setting [9]), -0.35; in test [3], 0.275 (inactive).
Turning to `COc1cc(F)ccc1C(=O)N1CCc2[nH]nc(Cc3ccccc3)c2C1`, the results for the fold change in test [1] (setting [4]) and in test [1] (setting [5]) were 0.845 (inactive) and 1.46, respectively. Further, the cell count in test [1] (setting [6]) amounted to 6700; in test [1] (setting [7]), 7930. The z-score in test [2] (setting [8]) is 0.33 (inactive); in test [2] (setting [9]), 0.986; in test [3], -0.125 (inactive).
For `Cc1nsc(NC(=O)N2CCCC(C)(O)C2)n1` (stereo unspecified), the figures for the fold change in test [1] (setting [4]) and in test [1] (setting [5]) were 0.901 (inactive) and 0.878, respectively. Also, the figures for the cell count in test [1] (setting [6]) and in test [1] (setting [7]) were 9190 and 10200, respectively. The z-score is -0.195 (inactive) in test [2] (setting [8]), -0.423 in test [2] (setting [9]) and -0.565 (inactive) in test [3].
Turning to `COc1cc2c(cc1-c1nnc3ccccn13)OCO2`, the figures for the fold change in test [1] (setting [4]) and in test [1] (setting [5]) were 0.908 (inactive) and 2.79, respectively. In addition, the cell count was found to be 8030 in test [1] (setting [6]) and 8840 in test [1] (setting [7]). Also, the values for the z-score in test [2] (setting [8]), in test [2] (setting [9]) and in test [3] were 0.597 (inactive), -0.284 and -0.465 (inactive), respectively.
Regarding `O=C(O)c1cccnc1Nc1ccc(Cl)cc1`, the fold change was 1.17 (inactive) in test [1] (setting [4]) and 0.619 in test [1] (setting [5]). Also, the cell count in test [1] (setting [6]) is 5660; in test [1] (setting [7]), 4840. Also, the z-score in test [2] (setting [8]) is -0.775 (inactive); in test [2] (setting [9]), -0.287; in test [3], 0.845 (inactive).
Consider `COc1ccc2nc(Cn3cnc4cc(F)ccc4c3=O)[nH]c2c1`, for which the results for the fold change in test [1] (setting [4]) and in test [1] (setting [5]) were 0.891 (inactive) and 1.56, respectively. For the same molecule, the cell count came out at 7880 in test [1] (setting [6]) and 8840 in test [1] (setting [7]). Besides, the figures for the z-score in test [2] (setting [8]), in test [2] (setting [9]) and in test [3] were -0.0496 (inactive), -0.0588 and -0.39 (inactive), respectively.
On to `O=C(c1cccc(=O)[nH]1)N(Cc1cccnc1)Cc1ccc2c(c1)OCO2`, for which the values for the fold change in test [1] (setting [4]) and in test [1] (setting [5]) were 0.964 (inactive) and 1.96, respectively. Also, the cell count in test [1] (setting [6]) amounted to 9470; in test [1] (setting [7]) it was 9830. The z-score in test [2] (setting [8]) is -0.318 (inactive); in test [2] (setting [9]), 0.234; in test [3] it was -0.17 (inactive).
For `O=c1[nH]c(=O)c2[nH]cnc2[nH]1`, the fold change in test [1] (setting [4]) is 0.891 (inactive); in test [1] (setting [5]), 0.584. Besides, the cell count in test [1] (setting [6]) was determined as 8870; in test [1] (setting [7]) it was 9950. The values for the z-score in test [2] (setting [8]), in test [2] (setting [9]) and in test [3] were 0.44 (inactive), -0.148 and -0.02 (inactive), respectively.
On to `O=C(Nc1n[nH]c(Cc2ccccc2)n1)N1CCN(c2ncncn2)CC1`, for which the fold change in test [1] (setting [4]) is 0.914 (inactive); in test [1] (setting [5]), 1.11. For the same molecule, the cell count in test [1] (setting [6]) turned out to be 9380; in test [1] (setting [7]), 10300. Further, the z-score is 0.379 in test [2] (setting [8]), 4.03 in test [2] (setting [9]) and 0.44 (inactive) in test [3].
Consider `O=c1c2nccnc2ncn1Cc1scnc1-c1ccccc1`, for which the results for the fold change in test [1] (setting [4]) and in test [1] (setting [5]) were 0.893 (inactive) and 0.515, respectively. In addition, the cell count is 8870 in test [1] (setting [6]) and 9940 in test [1] (setting [7]). In addition, the z-score in test [2] (setting [8]) is -0.26 (inactive); in test [2] (setting [9]), -0.294; in test [3], -0.445 (inactive).
Regarding `CC(=O)Nc1cccc(-c2nn(CC(=O)Nc3cnn(C)n3)c3ccccc23)c1`, the fold change was 0.885 (inactive) in test [1] (setting [4]) and 1.89 in test [1] (setting [5]). Besides, the cell count in test [1] (setting [6]) amounted to 8450; in test [1] (setting [7]) it was 9550. Moreover, the z-score was -0.345 (inactive) in test [2] (setting [8]), 0.241 in test [2] (setting [9]) and -0.43 (inactive) in test [3].
In the case of `NC(=O)Cc1c[nH]c2ccccc12`, the results for the fold change in test [1] (setting [4]) and in test [1] (setting [5]) were 0.914 (inactive) and 0.482, respectively. In addition, the cell count in test [1] (setting [6]) came to 8170; in test [1] (setting [7]) it was 8950. In addition, the z-score in test [2] (setting [8]) was 0.728 (inactive); in test [2] (setting [9]), -0.479; in test [3], 0.1 (inactive).
With `OC(CNCC(O)C1CCc2cc(F)ccc2O1)C1CCc2cc(F)ccc2O1` (stereo unspecified), the fold change in test [1] (setting [4]) was 1.62 (inactive); in test [1] (setting [5]), 0.335. Further, the values for the cell count in test [1] (setting [6]) and in test [1] (setting [7]) were 2500 and 1540, respectively. The z-score was 0.602 in test [2] (setting [8]), 2.88 in test [2] (setting [9]) and -2.66 (inactive) in test [3].
Consider `Cc1cc2nc3[nH]c(=O)[nH]c(=O)c3nc2cc1C`, for which the fold change in test [1] (setting [4]) was 0.917 (inactive); in test [1] (setting [5]) it was 0.188. The results for the cell count in test [1] (setting [6]) and in test [1] (setting [7]) were 7820 and 8530, respectively. Further, the z-score is 1.63 (inactive) in test [2] (setting [8]), 0.292 in test [2] (setting [9]) and 0.825 (inactive) in test [3].
